Data: PubChem BioAssay (EPA / NIEHS)
Inconclusive results are not listed. Active and inactive are the calls of the source. How the source made its calls: active means hit-call score of the fitted dose curve at least 0.9, where 1 is the maximum; inconclusive means response in the unintended direction; inactive means score below 0.9.

How the values were obtained:
[1] = molecular target: Muscarinic acetylcholine receptor M2 (Homo sapiens) (UniProt P08172); test: NVS_GPCR_hM2: NovaScreen (NVS) G Protein-Coupled Receptor Assay for human Muscarinic, M2 Receptor (AID 2283273)
Procedure, shortened: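 Radioligand competition binding, cell-free, receptor from CHO; 1 h incubation; scintillation detection. Primary testing at 25 uM in duplicate.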

[2] = molecular target: human Neurokinin, NK2 Receptor, TACR2 (gene 6865) (UniProt P21452); test: NVS_GPCR_hNK2: NovaScreen (NVS) G Protein-Coupled Receptor Assay for human Neurokinin, NK2 Receptor (AID 2283278);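 further: actives reduce bound radioligand signal relative to DMSO baseline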
Procedure, shortened: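 Test chemicals displace a radioligand from receptor prepared from CHO cells in a cell-free format, read after 4 hours by scintillation counting on filters. Screening starts at 25 uM in duplicate, and active chemicals then go to concentration series.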

[3] = molecular target: human Opioid Receptor Mu (Opiate Mu), OPRM1 (gene 4988) (UniProt P35372); test: NVS_GPCR_hOpiate_mu: NovaScreen (NVS) G Protein-Coupled Receptor Assay for human Opioid Receptor Mu (Opiate Mu) (AID 2283290);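 further: hits lower bound tracer signal versus DMSO meaning displacement of the ligand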
Procedure, shortened: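 Here, radioligand binding to CHO-extracted receptor was measured after 2.5 h using filter-based scintillation detection. Initial single-concentration screening used 25 uM in duplicate with plate controls; confirmed actives went to concentration-response testing.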

[4] = molecular target: Neuropeptide Y receptor type 2 (Homo sapiens) (UniProt P49146); test: NVS_GPCR_hNPY2: NovaScreen (NVS) G Protein-Coupled Receptor Assay for human Neuropeptide Receptor Y2 (NPY2) (AID 2283277)
Procedure, shortened: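 Chemicals were first tested in duplicate at 25 uM, then actives in singleton concentration series to 50 uM. Tracer binding to SK-N-MC-derived protein measured cell-free after 1 h via filter scintillation; signal loss relative to DMSO.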

[5] = molecular target: Muscarinic acetylcholine receptor M3 (Homo sapiens) (UniProt P20309); test: NVS_GPCR_hM3: NovaScreen (NVS) G Protein-Coupled Receptor Assay for human Muscarinic, M3 Receptor (AID 2283272)
Procedure, shortened: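 Radioligand displacement binding on human M3 receptor in CHO-derived membranes, 1 h incubation, filter-based scintillation counting. Primary screen in duplicate at 25 uM; actives followed up in concentration series; loss of signal versus DMSO.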

[6] = molecular target: rat Serotonin, 5-Hydroxytryptamine Receptor 1 (5HT1), Non-Selective Binding, Htr1a (gene 24473) (UniProt P19327); test: NVS_GPCR_r5HT1_NonSelective: NovaScreen (NVS) G Protein-Coupled Receptor Assay for rat Serotonin, 5-Hydroxytryptamine Receptor 1 (5HT1), Non-Selective Binding (AID 2283286)
Procedure, shortened: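 Binding of a radioligand to rat cortex membranes is read by filtration and scintillation counting after 1 h. Compounds were screened at 25 uM in duplicate. Actives were then titrated to a top of 50 uM. DMSO is the baseline.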

[7] = molecular target: Muscarinic acetylcholine receptor M1 (Homo sapiens) (UniProt P11229); test: NVS_GPCR_hM1: NovaScreen (NVS) G Protein-Coupled Receptor Assay for human Muscarinic, M1 Receptor (AID 2283270)
Procedure, shortened: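 Actives from a duplicate 25 uM single-point screen were retested in concentration series. Binding measured as displacement of a radioligand from CHO-derived receptor preparation, 1 h incubation, filtration and scintillation counting, analysed as signal loss against DMSO.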

[8] = molecular target: human Vasopressin 1A Receptor (V1A), AVPR1A (gene 552) (UniProt P37288); test: NVS_GPCR_hV1A: NovaScreen (NVS) G Protein-Coupled Receptor Assay for human Vasopressin 1A Receptor (V1A) (AID 2283284)
Procedure, shortened: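 Single-concentration duplicate screen at 25 uM, with concentration-response follow-up (top 50 uM) for actives. The assay measured displacement of a radioligand from human platelet-derived receptor after 1.5 h, detected by filtration and scintillation counting.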

[9] = molecular target: human Neurotensin Receptor (NTS), NTSR1 (gene 4923) (UniProt P30989); test: NVS_GPCR_hNTS: NovaScreen (NVS) G Protein-Coupled Receptor Assay for human Neurotensin Receptor (NTS) (AID 2283279)
Procedure, shortened: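 Compounds competed with a radiolabelled ligand for binding to CHO-derived human neurotensin receptor; bound signal counted after filtration, 1 h. Screened first at a single concentration of 25 uM in duplicate, then concentration series to 50 uM maximum for actives.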

[10] = molecular target: human Muscarinic, M4 Receptor, CHRM4 (gene 1132) (UniProt P08173); test: NVS_GPCR_hM4: NovaScreen (NVS) G Protein-Coupled Receptor Assay for human Muscarinic, M4 Receptor (AID 2283274)
Procedure, shortened: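 Filter-based scintillation counting of radioligand bound to CHO-expressed human M4 preparations after 1 h; loss of signal fitted versus DMSO. Initial duplicate testing at 25 uM, concentration-response follow-up for actives.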

[11] = system: rabbit Platelet Activating Factor Receptor (PAF), gene 100354046; test: NVS_GPCR_rabPAF: NovaScreen (NVS) G Protein-Coupled Receptor Assay for rabbit Platelet Activating Factor Receptor (PAF) (AID 2283287)
Procedure, shortened: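 Rabbit platelet membrane preparation; radioligand displacement read by filter-based scintillation counting 1 h after dosing, loss of signal versus DMSO. Primary screen in duplicate at 25 uM, actives followed up in concentration series.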

[12] = molecular target: rat Adrenergic, Alpha 1, Non-selective Receptor (Adra1), Adra1a (gene 29412) (UniProt P43140); test: NVS_GPCR_rAdra1_NonSelective: NovaScreen (NVS) G Protein-Coupled Receptor Assay for rat Adrenergic, Alpha 1, Non-selective Receptor (Adra1) (AID 2283289)
Procedure, shortened: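 Chemicals first screened in duplicate at 25 uM, then actives tested in concentration series up to 50 uM. Binding measured as displacement of radioligand from rat forebrain membrane receptors, 1 h, filtration with scintillation readout; DMSO baseline.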

[13] = molecular target: human Purinergic Receptor P2Y, P2RY1 (gene 5028) (UniProt P47900); test: NVS_GPCR_hPY2: NovaScreen (NVS) G Protein-Coupled Receptor Assay for human Purinergic Receptor P2Y (AID 2283281)
Procedure, shortened: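 Filtration scintillation readout of radioligand displacement on U937 extract, measured 1 h post-dosing. Single 25 uM duplicate screen, then singleton concentration series to 50 uM for chemicals passing threshold; DMSO as baseline.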

[14] = molecular target: human Thromboxane A2 Receptor (TXA2), TBXA2R (gene 6915) (UniProt P21731); test: NVS_GPCR_hTXA2: NovaScreen (NVS) G Protein-Coupled Receptor Assay for human Thromboxane A2 Receptor (TXA2) (AID 2283282);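 further: actives reduce bound radioligand signal relative to DMSO baseline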
Procedure, shortened: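 Cell-free radioligand binding with human platelet-derived receptor; 1 h after dosing, filter-based scintillation counting, loss of signal vs DMSO. Primary screen in duplicate at 25 uM.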

[15] = molecular target: human Leukotriene B4 Receptor 1 (LTB4-BLT1), LTB4R (gene 1241) (UniProt Q15722); test: NVS_GPCR_hLTB4_BLT1: NovaScreen (NVS) G Protein-Coupled Receptor Assay for human Leukotriene B4 Receptor 1 (LTB4-BLT1) (AID 2283271)
Procedure, shortened: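 Cell-free human neutrophil receptor preparation, 1 h exposure, radioligand binding read by filter scintillation counting. Single 25 uM duplicate screen, then concentration series topping at 50 uM; binding loss scored against DMSO baseline.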

[16] = molecular target: human Neuropeptide Receptor Y1 (NPY1), NPY1R (gene 4886) (UniProt P25929); test: NVS_GPCR_hNPY1: NovaScreen (NVS) G Protein-Coupled Receptor Assay for human Neuropeptide Receptor Y1 (NPY1) (AID 2283276)
Procedure, shortened: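 Displacement of specific radioligand from NPY1 receptor of SK-N-MC origin, read by filtration and scintillation after 1 h. Compounds first tested at 25 uM in duplicate, then actives in concentration series; signal loss relative to DMSO.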

[17] = molecular target: guinea pig Bradykinin Receptor B2 (BK2), BDKRB2 (gene 100135486) (UniProt O70526); test: NVS_GPCR_gBK2: NovaScreen (NVS) G Protein-Coupled Receptor Assay for guinea pig Bradykinin Receptor B2 (BK2) (AID 2283292)
Procedure, shortened: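 Guinea pig ileum membrane preparation incubated 1 h with radioligand and test chemical; bound counts measured after filtration. Primary duplicate screening at 25 uM, then singleton concentration series with a 50 uM top dose; DMSO as baseline.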

[18] = molecular target: mouse Cholecystokinin, CCK1 Receptor (CCKA), Cckar (gene 12425) (UniProt O08786); test: NVS_GPCR_mCCKAPeripheral: NovaScreen (NVS) G Protein-Coupled Receptor Assay for mouse Cholecystokinin, CCK1 Receptor (CCKA) (AID 2283285)
Procedure, shortened: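 Chemicals were first screened in duplicate at 25 uM, with those meeting threshold (e.g., 30% inhibition) retested in singleton concentration series to 50 uM maximum. Binding of radioligand to mouse pancreatic membranes was read after 2 h by filtration and scintillation counting.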

[19] = system: guinea pig Atrionatriuretic Peptide Receptor A (ANPA), gene 100135578; test: NVS_GPCR_gANPA: NovaScreen (NVS) G Protein-Coupled Receptor Assay for guinea pig Atrionatriuretic Peptide Receptor A (ANPA) (AID 2283291)
Procedure, shortened: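 Displacement of specific radioligand from guinea pig cerebellum membranes was read by scintillation after 1 h. A duplicate single-point screen at 25 uM was followed by a concentration series up to 50 uM, analysed relative to DMSO.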

Sequence of human Neurotensin Receptor (NTS), NTSR1 (gene 4923) (P30989 whole entry, looked up): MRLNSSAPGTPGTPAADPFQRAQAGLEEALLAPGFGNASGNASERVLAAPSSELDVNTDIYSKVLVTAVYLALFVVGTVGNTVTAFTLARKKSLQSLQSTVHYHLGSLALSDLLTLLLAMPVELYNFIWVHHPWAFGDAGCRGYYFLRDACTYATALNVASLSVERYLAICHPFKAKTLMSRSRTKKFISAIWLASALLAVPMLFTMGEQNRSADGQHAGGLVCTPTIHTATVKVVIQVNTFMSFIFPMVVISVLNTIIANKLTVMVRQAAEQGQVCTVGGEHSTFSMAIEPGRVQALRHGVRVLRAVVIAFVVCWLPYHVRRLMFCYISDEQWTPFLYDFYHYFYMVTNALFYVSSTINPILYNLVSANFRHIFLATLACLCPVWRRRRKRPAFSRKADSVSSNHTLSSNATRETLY
Sequence of Neuropeptide Y receptor type 2 (Homo sapiens) (P49146 whole entry, looked up): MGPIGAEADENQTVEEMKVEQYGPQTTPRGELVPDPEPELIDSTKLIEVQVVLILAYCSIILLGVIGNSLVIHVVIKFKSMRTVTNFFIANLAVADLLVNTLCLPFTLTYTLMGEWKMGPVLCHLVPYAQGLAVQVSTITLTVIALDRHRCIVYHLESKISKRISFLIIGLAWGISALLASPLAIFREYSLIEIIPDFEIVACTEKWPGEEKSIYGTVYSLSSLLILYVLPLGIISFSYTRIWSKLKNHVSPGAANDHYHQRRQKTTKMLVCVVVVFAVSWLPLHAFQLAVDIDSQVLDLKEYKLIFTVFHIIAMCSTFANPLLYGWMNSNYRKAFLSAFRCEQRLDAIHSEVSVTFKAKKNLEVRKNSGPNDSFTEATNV
Sequence of Muscarinic acetylcholine receptor M2 (Homo sapiens) (P08172 whole entry, looked up): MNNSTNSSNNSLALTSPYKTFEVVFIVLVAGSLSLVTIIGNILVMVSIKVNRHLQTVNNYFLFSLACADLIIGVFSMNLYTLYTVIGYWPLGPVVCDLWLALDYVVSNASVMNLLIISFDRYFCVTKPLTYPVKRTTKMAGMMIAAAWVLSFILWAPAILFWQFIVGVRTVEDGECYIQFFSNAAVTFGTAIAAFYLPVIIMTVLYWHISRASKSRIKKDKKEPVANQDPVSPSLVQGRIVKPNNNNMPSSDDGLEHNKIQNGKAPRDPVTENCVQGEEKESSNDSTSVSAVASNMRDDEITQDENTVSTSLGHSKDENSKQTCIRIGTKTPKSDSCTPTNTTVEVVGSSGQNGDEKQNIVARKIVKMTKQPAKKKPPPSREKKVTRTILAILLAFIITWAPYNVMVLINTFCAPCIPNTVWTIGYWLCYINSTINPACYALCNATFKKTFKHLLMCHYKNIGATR
Sequence of human Muscarinic, M4 Receptor, CHRM4 (gene 1132) (P08173 whole entry, looked up): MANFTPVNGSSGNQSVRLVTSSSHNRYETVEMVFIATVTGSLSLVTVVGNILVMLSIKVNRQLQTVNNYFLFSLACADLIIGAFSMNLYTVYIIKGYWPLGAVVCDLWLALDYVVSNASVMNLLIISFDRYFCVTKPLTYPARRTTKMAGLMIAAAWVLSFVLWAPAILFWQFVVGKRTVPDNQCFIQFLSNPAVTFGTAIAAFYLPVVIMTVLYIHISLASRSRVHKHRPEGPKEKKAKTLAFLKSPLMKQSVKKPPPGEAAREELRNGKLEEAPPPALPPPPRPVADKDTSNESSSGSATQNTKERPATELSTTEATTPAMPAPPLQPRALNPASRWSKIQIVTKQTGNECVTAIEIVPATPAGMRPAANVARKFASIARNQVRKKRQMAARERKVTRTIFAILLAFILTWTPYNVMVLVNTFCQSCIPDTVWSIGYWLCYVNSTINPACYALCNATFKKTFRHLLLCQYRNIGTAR
Sequence of human Neurokinin, NK2 Receptor, TACR2 (gene 6865) (P21452 whole entry, looked up): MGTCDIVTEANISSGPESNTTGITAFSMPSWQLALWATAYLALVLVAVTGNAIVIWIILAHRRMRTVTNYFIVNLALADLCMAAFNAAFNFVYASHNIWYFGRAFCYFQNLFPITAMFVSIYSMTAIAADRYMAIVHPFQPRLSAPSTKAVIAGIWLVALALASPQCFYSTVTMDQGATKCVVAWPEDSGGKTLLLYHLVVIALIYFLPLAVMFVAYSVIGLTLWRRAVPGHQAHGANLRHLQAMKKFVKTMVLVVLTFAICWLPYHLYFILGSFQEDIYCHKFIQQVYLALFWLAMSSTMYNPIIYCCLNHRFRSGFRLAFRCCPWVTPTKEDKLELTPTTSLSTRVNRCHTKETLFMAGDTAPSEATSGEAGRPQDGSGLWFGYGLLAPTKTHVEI
Sequence of rat Serotonin, 5-Hydroxytryptamine Receptor 1 (5HT1), Non-Selective Binding, Htr1a (gene 24473) (P19327 whole entry, looked up): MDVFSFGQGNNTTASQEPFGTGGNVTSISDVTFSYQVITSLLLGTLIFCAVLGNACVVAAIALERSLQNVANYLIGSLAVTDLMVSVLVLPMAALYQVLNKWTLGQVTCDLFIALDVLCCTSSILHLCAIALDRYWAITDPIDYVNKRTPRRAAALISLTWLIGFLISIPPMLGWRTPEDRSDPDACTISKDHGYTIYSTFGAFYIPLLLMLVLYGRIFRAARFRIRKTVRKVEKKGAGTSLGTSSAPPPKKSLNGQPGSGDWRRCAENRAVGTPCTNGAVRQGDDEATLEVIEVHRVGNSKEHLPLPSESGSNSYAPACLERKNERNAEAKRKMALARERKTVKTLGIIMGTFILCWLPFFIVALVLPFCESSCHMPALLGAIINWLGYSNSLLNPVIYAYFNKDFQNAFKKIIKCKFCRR
Sequence of Muscarinic acetylcholine receptor M3 (Homo sapiens) (P20309 whole entry, looked up): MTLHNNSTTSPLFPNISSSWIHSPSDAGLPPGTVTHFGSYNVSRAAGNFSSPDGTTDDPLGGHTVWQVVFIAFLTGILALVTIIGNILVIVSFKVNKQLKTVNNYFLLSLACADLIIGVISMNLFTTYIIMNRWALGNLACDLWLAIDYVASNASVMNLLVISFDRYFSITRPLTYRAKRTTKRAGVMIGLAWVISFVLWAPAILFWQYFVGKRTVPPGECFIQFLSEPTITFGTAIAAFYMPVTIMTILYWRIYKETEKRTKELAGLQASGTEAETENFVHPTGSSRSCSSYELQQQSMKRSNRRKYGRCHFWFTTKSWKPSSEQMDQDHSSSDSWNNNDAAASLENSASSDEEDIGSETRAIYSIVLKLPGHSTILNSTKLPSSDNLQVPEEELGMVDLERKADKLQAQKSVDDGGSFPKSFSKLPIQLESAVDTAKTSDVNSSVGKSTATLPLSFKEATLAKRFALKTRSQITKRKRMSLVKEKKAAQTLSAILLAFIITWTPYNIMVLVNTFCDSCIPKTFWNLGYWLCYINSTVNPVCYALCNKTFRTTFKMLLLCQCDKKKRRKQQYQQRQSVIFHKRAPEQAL
Sequence of human Opioid Receptor Mu (Opiate Mu), OPRM1 (gene 4988) (P35372 whole entry, looked up): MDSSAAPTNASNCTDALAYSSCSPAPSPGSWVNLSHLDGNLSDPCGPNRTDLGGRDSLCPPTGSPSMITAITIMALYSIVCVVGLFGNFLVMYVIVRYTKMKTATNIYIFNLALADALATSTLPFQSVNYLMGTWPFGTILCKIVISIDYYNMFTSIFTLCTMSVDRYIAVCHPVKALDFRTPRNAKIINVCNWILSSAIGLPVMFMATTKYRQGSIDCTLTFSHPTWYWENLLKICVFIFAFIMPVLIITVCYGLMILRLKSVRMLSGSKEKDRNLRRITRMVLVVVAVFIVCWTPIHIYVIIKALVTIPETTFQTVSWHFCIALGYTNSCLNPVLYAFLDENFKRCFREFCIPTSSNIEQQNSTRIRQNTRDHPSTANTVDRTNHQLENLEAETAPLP
Sequence of human Vasopressin 1A Receptor (V1A), AVPR1A (gene 552) (P37288 whole entry, looked up): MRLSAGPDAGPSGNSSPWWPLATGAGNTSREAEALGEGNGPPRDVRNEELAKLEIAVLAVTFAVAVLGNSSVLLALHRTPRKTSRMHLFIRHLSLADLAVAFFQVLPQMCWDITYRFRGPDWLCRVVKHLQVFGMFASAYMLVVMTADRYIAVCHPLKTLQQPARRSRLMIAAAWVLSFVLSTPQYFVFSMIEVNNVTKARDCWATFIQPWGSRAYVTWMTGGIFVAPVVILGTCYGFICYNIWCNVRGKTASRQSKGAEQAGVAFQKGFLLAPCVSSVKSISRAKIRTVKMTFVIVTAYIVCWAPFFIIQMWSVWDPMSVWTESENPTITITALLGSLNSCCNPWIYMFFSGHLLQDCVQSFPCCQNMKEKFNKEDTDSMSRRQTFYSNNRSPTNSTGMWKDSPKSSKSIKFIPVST
Sequence of Muscarinic acetylcholine receptor M1 (Homo sapiens) (P11229 whole entry, looked up): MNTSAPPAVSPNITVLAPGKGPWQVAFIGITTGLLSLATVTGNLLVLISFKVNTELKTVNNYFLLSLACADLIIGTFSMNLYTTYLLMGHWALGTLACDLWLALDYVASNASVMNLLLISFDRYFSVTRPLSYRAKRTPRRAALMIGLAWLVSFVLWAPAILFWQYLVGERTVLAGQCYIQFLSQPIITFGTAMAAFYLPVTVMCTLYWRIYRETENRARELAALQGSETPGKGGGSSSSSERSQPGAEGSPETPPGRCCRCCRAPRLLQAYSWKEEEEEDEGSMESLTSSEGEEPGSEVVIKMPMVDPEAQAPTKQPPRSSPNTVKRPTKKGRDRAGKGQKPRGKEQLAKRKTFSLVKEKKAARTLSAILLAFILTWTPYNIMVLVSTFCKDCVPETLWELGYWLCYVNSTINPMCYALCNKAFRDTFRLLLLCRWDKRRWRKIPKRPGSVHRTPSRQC
Sequence of human Thromboxane A2 Receptor (TXA2), TBXA2R (gene 6915) (P21731 whole entry, looked up): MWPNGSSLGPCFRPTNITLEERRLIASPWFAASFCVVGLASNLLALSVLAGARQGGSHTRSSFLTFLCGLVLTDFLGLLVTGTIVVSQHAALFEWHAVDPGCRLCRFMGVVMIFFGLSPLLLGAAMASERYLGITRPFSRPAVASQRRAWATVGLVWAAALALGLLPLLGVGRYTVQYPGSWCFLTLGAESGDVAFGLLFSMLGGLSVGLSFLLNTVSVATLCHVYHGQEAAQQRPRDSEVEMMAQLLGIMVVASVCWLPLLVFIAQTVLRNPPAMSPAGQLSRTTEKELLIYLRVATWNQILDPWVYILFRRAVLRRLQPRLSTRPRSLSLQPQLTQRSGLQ

Q: Which outcome [1] does the source give for `CCCOCC(=Nc1ccc(Cl)cc1C(F)(F)F)n1ccnc1` here?
A: Its outcome is “inactive”.

Q: What about the outcome [2] of the same compound?
A: Its outcome is “inactive”.

Q: What about the AC50 [3] of the same compound?
A: Its AC50 is 7.33 µM (active).

Q: What does the source list for `C[N+]1(C)CCCCC1`?
A: outcome [1]: inactive; outcome [4]: inactive

Q: How did the outcome [5] turn out when `CN1COCN(Cc2cnc(Cl)s2)C1=N[N+](=O)[O-]` was run?
A: The outcome was “inactive”.

Q: What about the outcome [4] of the same compound?
A: The outcome was “inactive”.

Q: `CCC(=O)Nc1ccc(Cl)c(Cl)c1` was tested. Which outcome [6] did it give?
A: The outcome was “inactive”.

Q: With `CCOP(=O)(NC(C)C)Oc1ccc(SC)c(C)c1` (centres undefined) as the compound, how does the outcome [7] read?
A: The outcome was “inactive”.

Q: For `COc1cccc(C(=O)NN(C(=O)c2cc(C)cc(C)c2)C(C)(C)C)c1C`, which AC50 [5] is on record?
A: The AC50 was 0.429 µM (active).

Q: What about the outcome [1] of the same compound?
A: The outcome was “inactive”.

Q: What about the outcome [8] of the same compound?
A: Its outcome is “inactive”.

Q: For `CC1(C(=O)Nc2ccc(O)c(Cl)c2Cl)CCCCC1`, which AC50 [2] is on record?
A: Its AC50 is 3.04 µM (active).

Q: With `CCCCSP(=O)(SCCCC)SCCCC` as the compound, how does the outcome [9] read?
A: The outcome was “inactive”.

Q: `CCOP(=S)(OCC)Oc1cc(C)nc(C(C)C)n1` was tested. Which outcome [9] did it give?
A: Its outcome is “inactive”.

Q: And the outcome [6]?
A: The outcome was “inactive”.

Q: For `CC(C1CC1)C(O)(Cn1cncn1)c1ccc(Cl)cc1` (centres undefined), which AC50 [10] is on record?
A: The AC50 was 12.1 µM (active).

Q: Which outcome [9] does the source give for `CCCCOC(=O)[C@@H](C)Oc1ccc(Oc2ccc(C#N)cc2F)cc1` here?
A: Its outcome is “inactive”.

Q: What about the outcome [11] of the same compound?
A: The outcome was “inactive”.

Q: How did the outcome [6] turn out when `CCOP(=O)(OCC)Oc1cc(C)nc(C(C)C)n1` was run?
A: The outcome was “inactive”.

Q: `Nc1nc(N)nc(NC2CC2)n1` was tested. Which outcome [4] did it give?
A: The outcome was “inactive”.

Q: What about the outcome [12] of the same compound?
A: The outcome was “inactive”.

Q: How did the AC50 [11] turn out when `CCOP(=S)(Oc1cnc(C(C)(C)C)nc1)OC(C)C` (centres undefined) was run?
A: The AC50 was 11.5 µM (active).

Q: How did the outcome [13] turn out when `CN(C)[C@@H]1C(=O)C(C(N)=O)=C(O)[C@@]2(O)C(=O)C3=C(O)c4c(O)cccc4[C@@](C)(O)[C@H]3[C@H](O)[C@@H]12` was run?
A: The outcome was “inactive”.

Q: And the outcome [14]?
A: The outcome was “inactive”.

Q: Which outcome [15] does the source give for `COc1cc(OC)nc(Sc2cccc(Cl)c2C(=O)O)n1` here?
A: The outcome was “inactive”.

Q: And the AC50 [14]?
A: The AC50 was 4.45 µM (active).

Q: With `CC1=NNC(=O)N(/N=C/c2cccnc2)C1` as the compound, how does the outcome [10] read?
A: The outcome was “inactive”.

Q: And the outcome [9]?
A: The outcome was “inactive”.

Q: For `CCc1cccc(C)c1N(C(=O)CCl)C(C)COC` (centres undefined), which AC50 [3] is on record?
A: Its AC50 is 5.26 µM (active).

Q: Which results are given for `CCOP(=S)(OCC)Oc1ccc([N+](=O)[O-])cc1`?
A: AC50 [5]: 5.42 µM (active); AC50 [10]: 7.24 µM (active)

Q: With `CN(C)C(=O)Nc1cccc(C(F)(F)F)c1` as the compound, how does the outcome [6] read?
A: Its outcome is “inactive”.

Q: Which results are given for `S=C1NCCN1`?
A: outcome [1]: inactive; outcome [16]: inactive; outcome [3]: inactive; outcome [17]: inactive

Q: `CCC(=NOC/C=C/Cl)C1=C(O)CC(C2CCOCC2)CC1=O` (centres undefined) was tested. Which outcome [8] did it give?
A: Its outcome is “inactive”.

Q: Which AC50 [7] does the source give for `C#CCC1=C(C)C(OC(=O)C2C(C=C(C)C)C2(C)C)CC1=O` (centres undefined) here?
A: Its AC50 is 11 µM (active).

Q: What about the AC50 [5] of the same compound?
A: The AC50 was 7.59 µM (active).

Q: What about the outcome [2] of the same compound?
A: The outcome was “inactive”.

Q: And the outcome [18]?
A: The outcome was “inactive”.

Q: What about the AC50 [11] of the same compound?
A: The AC50 was 10.9 µM (active).

Q: What about the outcome [19] of the same compound?
A: The outcome was “inactive”.
